# Screen size: about 290,000 compounds; about 370 (0.13%) were called active. Many of the other results were omitted from the sample, so actives are more common in it than they were. Results with a measured potency or affinity are listed apart. A number with no mark means an inactive call.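 The calls were made as follows: active = spots per cell inhibited over 60%, with over 100 cells counted and total cytoplasm intensity under 500,000; inconclusive = wells with under 100 cells, flagged as likely toxic; inactive = the rest.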
# Target: G-protein coupled receptor 55 (Homo sapiens) (UniProt Q9Y2T6)
# Sequence (Q9Y2T6 whole entry, looked up): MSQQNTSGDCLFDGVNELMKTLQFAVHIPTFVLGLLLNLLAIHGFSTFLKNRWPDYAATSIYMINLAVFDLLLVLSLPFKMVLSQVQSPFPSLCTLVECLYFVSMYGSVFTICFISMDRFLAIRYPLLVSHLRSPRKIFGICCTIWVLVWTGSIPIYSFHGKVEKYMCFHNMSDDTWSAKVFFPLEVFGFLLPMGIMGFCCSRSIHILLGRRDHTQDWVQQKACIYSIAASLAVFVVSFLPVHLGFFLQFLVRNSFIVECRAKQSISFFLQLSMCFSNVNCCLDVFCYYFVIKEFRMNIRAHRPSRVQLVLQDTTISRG
# Experiment: GPR55 antagonists blocking LPI-driven arrestin recruitment, primary screen, imaging, U2OS, beta-arrestin-GFP, LPI agonist (AID 2013);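 also: U2OS cells stably carrying GPR55 and arrestin-GFP stimulated by 5 µM LPI near EC80; imaged beta-arrestin-GFP aggregate spots per cell after agonist stimulation; plate controls were LPI-stimulated DMSO wells for no effect and DMSO wells without LPI for full effect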
# Conditions: U2OS GPR55 beta-arrestin-GFP translocation imaging, LPI antagonism; at 10 µM; active compounds read high
row,SMILES,inhibition
1,COc1cc(/C=N/NC(=O)C2CC(=O)N(c3ccc(C)cc3)C2)cc(OC)c1OC (centres undefined),6.8%
2,COc1ccc(S(=O)(=O)NN(C)C)cc1N(C)S(=O)(=O)c1ccc(Cl)cc1,9.7%
3,Cc1c(NC(=O)CN2C(=O)NC(CCc3ccccc3)C2=O)c(=O)n(-c2ccccc2)n1C (centres undefined),13.9%
4,CN(C)c1ccc(C2(c3ccc(N(C)C)cc3)OC(=O)c3cc(N)ccc32)cc1,6.1%
5,COc1ccc(-c2csc(Nc3ccc(S(=O)(=O)Nc4cc(C)on4)cc3)n2)cc1,5.4%
6,CCCCNC(=O)N1c2ccccc2CC1C (centres undefined),7.4%
7,COC(=O)C1=C(C)N(Cc2ccccc2)C(=NCCc2ccccn2)N[C@H]1c1cccc(F)c1,38.8%
8,CCOC(=O)c1c(NC(=O)C2=C(C)NC(=S)NC2c2ccc(F)cc2)sc(C)c1C (centres undefined),64.1% (active)
9,O=[N+]([O-])c1ncn(C23CC4CC(CC(C4)C2)C3)n1,-8.9%
10,CCOC(=O)c1cc2c(=O)n3ccccc3nc2n(Cc2ccccc2Cl)c1=N,38.5%
11,COc1ccc(C)cc1NC(=O)c1ccc(OC(F)F)cc1,3.1%
12,Cc1cc(C)nc(NS(=O)(=O)c2ccc(NC(=O)C3CC3)cc2)n1,0%
13,O=[N+]([O-])c1ccc(N/N=C2\CC3CC=CC23)cc1 (centres undefined),-7.7%
14,OC(CN1CCN(Cc2ccccc2)CC1)Cn1c2ccccc2c2ccccc21 (centres undefined),36.2%
15,Nc1ccc(N2CCCCC2)c(S(=O)(=O)Nc2ccc(Cl)cc2)c1,16.6%
16,CCN1CC2=C(OC(N)=C(C#N)C2c2ccccc2)/C(=C\c2ccccc2)C1 (centres undefined),3.6%
17,O=C(O)c1ccc2c(c1)S(=O)(=O)N=C1CCCCCN12,16.8%
18,Cc1cc(C(=O)NN)c(C)o1,1%
19,CCCCC(O)(CCCC)C(=O)NN(C(=O)c1cccnc1Cl)c1ccccc1,6.1%
20,CC(C)(C)c1ccc(S(=O)(=O)Nc2ccc(Cc3ccncc3)cc2)cc1,80.2% (active)
21,O=C(CSc1ncccn1)N1CCN(S(=O)(=O)c2ccccc2)CC1,9.7%
22,Cc1cccc(Cc2cnc(N3C(=N)SC(c4ccccc4)C3=O)s2)c1 (centres undefined),2.3%
23,COC(=O)C1=C(C)N(Cc2ccccc2)C(=O)/C1=C\c1ccco1,2.2%
24,Cc1nc2ccccc2nc1OCc1cccc([N+](=O)[O-])c1,6.2%

row,SMILES,inhibition
1,Cc1ccccc1C(=O)NC(=S)NCc1ccccc1,2.5%
2,O=C(CSc1ccc(F)cc1)NC12CC3CC(CC(C3)C1)C2,-6%
3,CC(=O)NC(=S)Nc1cccc2ccc(C)nc12,-6.6%
4,O=C(/C=C/c1ccco1)Nc1ccccc1N1CCOCC1,10.8%
5,COc1ccccc1-n1c(SCC(=O)Nc2cccc(C)c2)nc2c(c1=O)SCC2,0.7%
6,COc1ccc(S(=O)(=O)N(CC(=O)N2CCCCCC2)c2ccccc2OC)cc1,9.8%
7,CN1CCN(c2nc(C(N)=O)cc(-c3ccccc3)n2)CC1,-5.1%
8,COc1ccc(Br)cc1S(=O)(=O)n1ccnc1,3.5%
9,Cc1ccc(-c2ccc(/C=C3\SC(N4CCOCC4)=NC3=O)o2)cc1,16.2%
10,COc1ccccc1C(c1nnnn1Cc1ccco1)N1CCN(c2cccc(C)c2C)CC1 (centres undefined),15.4%
11,CC/C(=C/c1sc2ccc(C)cc2[n+]1CCO)SC,-7.4%
12,O=C(c1ccccc1)N(Cc1ccccc1)Cc1ccccc1,11.6%
13,O=C(Nc1ccc(F)cc1F)c1cc(-c2ccco2)nc2ccccc12,7.3%
14,Cc1nn2c(N3CCOCC3)cc(C(C)(C)C)nc2c1-c1ccc(Cl)cc1,-7.5%
15,COc1ccc(NC(=O)/C(Cl)=C(/Cl)S(=O)(=O)Cc2ccccc2)cn1,93.7% (active)
16,CC(C)(C)c1ccc(-c2c(C(=O)O)c(C(=O)O)c3n2CSC3)cc1,-9.4%
17,O=C(CSc1nc2ccccc2o1)Nc1ccccc1N1CCOCC1,-2.4%
18,COC(=O)C1C(C(=O)OC)C1(c1ccccc1)c1ccccc1 (centres undefined),5.7%
19,COc1cc(NC(=O)c2cnn3c(C(F)F)cc(C4CC4)nc23)c(OC)cc1Cl,14.7%
20,O=C(c1cccc(Oc2ccc([N+](=O)[O-])cc2Cl)c1)N1CCOCC1,-4.4%
21,CN1CCN(C(=S)SCC(=O)N2CCCc3ccccc32)CC1,23.2%
22,c1ccc(-c2ccccc2-c2nc(-c3ccncc3)no2)cc1,41.2%
23,COc1ccc(S(=O)(=O)Nc2ccc(S(=O)(=O)Nc3ccc(F)cc3)cc2)cc1C,17.8%
24,[N-]=[N+]=NC[C@H](c1ccccc1)N1CCN(Cc2ccccc2)CCC1=O,9.8%

row,SMILES,inhibition
1,O=C1CC(SC(=Nc2ccccc2)Nc2ccccc2)C(=O)N1c1ccc(Cl)cc1 (centres undefined),6.2%
2,CCCCCCCCOC(=O)c1c(CSC(=N)N)n(C)c2cc(Br)c(OC(C)=O)cc12,23.7%
3,COc1ccc(N2CCN(CC(=O)NCc3ccc(Cl)cc3)CC2)cc1,-5.1%
4,CN(C)/C=N/c1nc2nccc(-c3ccccc3)n2n1,-4.1%
5,Cc1nc(-c2ccc(Cl)cc2)sc1C1(C)CC(c2cccc(Cl)c2)=NO1 (centres undefined),2.4%
6,O=C(N/N=C/c1ccc(O)cc1)c1cc(C23CC4CC(CC(C4)C2)C3)[nH]n1,-6.9%
7,Cc1c(CCOC(=O)c2ccccc2)sc[n+]1CC(=O)c1ccc(Br)cc1,-14%
8,COc1cccc(N2CCN(c3ncnc4c3[nH]c3ccc(F)cc34)CC2C)c1 (centres undefined),91.8% (active)
9,COc1ccc[nH]c1=O,0.4%
10,Cc1ccc(NS(=O)(=O)c2cc(C(=O)O)ccc2Cl)cc1,5.6%
11,CCN1C(=O)N/C(=C/c2ccc(C)o2)C1=O,-0.6%
12,Cc1ccc(NC(=S)NNC(=O)c2c([N+](=O)[O-])c(C)nn2C)cc1,-1.6%
13,O=C(COc1ccc(Br)cc1)NC(=S)Nc1ccccc1N1CCOCC1,0.7%
14,COc1cc(/C=N/NC(=O)c2cc(C3CC3)[nH]n2)ccc1O,6.5%
15,O=C1NN(c2ccccc2)C(=O)/C1=C\c1ccccc1OCC(=O)N1CCOCC1,4.6%
16,COc1ccc(NS(=O)(=O)c2ccc(OC)c(N(C)S(=O)(=O)c3ccc(Cl)cc3)c2)cc1,1.4%
17,COc1ccc(C(=O)NCC2(c3ccc(OC)c(OC)c3)CCCC2)c(OC)c1,-8.5%
18,CCOC(=O)c1c(-c2ccccc2)oc2ccc(O)cc12,-6%
19,COc1ccc(NC(=O)CN2CCN(C3c4ccccc4-c4ccccc43)CC2)cc1,9.6%
20,Cc1ccc(CC(=O)N2CCN(c3ccccn3)CC2)cc1,1.5%
21,CCN(Cc1ccccc1)S(=O)(=O)c1ccc(F)cc1,15.1%
22,COc1cc(C(=O)NCC(=O)OCC(=O)c2ccc[nH]2)cc(OC)c1OC,-22.9%
23,CCCN1C(=O)/C(=C/C=C2\N(CC)c3ccccc3C2(C)C)SC1=S,-9%
24,CN1C2CCC1/C(=C\c1ccccc1Cl)C(=O)/C2=C\c1ccccc1Cl,-4.7%

row,SMILES,inhibition
1,Cc1c(C(=O)NCc2ccc3c(c2)OCO3)sc2nc(-c3ccc(F)cc3)cn12,11.5%
2,C#CCOc1c(Br)cc(/C=N/O)cc1OCC,-2.8%
3,Clc1ccccc1C(c1ccccc1)(c1ccccc1)n1ccnc1,98.7% (active)
4,COC(=O)c1cccc(NC(=O)CSc2nc3cccnc3n2C)c1,16.9%
5,CCN1CCN(CCNC(=O)c2ccc(/C=C3/Sc4ccccc4N(Cc4cccc(Cl)c4)C3=O)cc2)CC1,7.6%
6,COCc1nnc(NC(=O)C2CC(=O)N(C3CCCC3)C2)s1 (centres undefined),8.2%
7,COC(=O)c1c(C(C)=O)c(C)n(C)c1C,9.9%
8,NC(=O)c1ccc[n+](CC(=O)c2ccc(Br)cc2)c1,9.5%
9,CCOc1ccc(CCNC(=O)c2ccc(CS(=O)Cc3ccc(Cl)cc3)o2)cc1OCC (centres undefined),13.4%
10,Cn1c(=O)c2c(ncn2Cc2nnc(N)s2)n(C)c1=O,3.3%
11,COc1cc(NS(=O)(=O)c2ccc(Nc3nc(-c4ccccn4)cs3)cc2)nc(OC)n1,2.2%
12,C=C(C)CSc1nc2ncc(Cl)cc2[nH]1,17.6%
13,COc1cc(/C=N/OCC(=O)NC2CCCCC2C)ccc1OCc1ccc(Cl)cc1 (centres undefined),-3.5%
14,CC(C)c1nc(N2CCN(C(=O)c3ccco3)CC2)c2c3c(sc2n1)CCCC3,98.6%
15,CCCCCn1c(=O)[nH]c2cc(C(=O)NCc3ccc4c(c3)OCO4)ccc2c1=O,31.9%
16,CC(=O)c1ccc(N2CCN(C3CCC(C(C)(C)C)CC3)CC2)cc1 (centres undefined),9%
17,Nc1ccc(C2(c3ccc(N)cc3)OC(=O)c3ccccc32)cc1,4%
18,CC(C)(C)N(Cc1cc2ccccc2[nH]c1=O)C(=O)c1cccc([N+](=O)[O-])c1,-1.2%
19,O=C(N/N=C/c1ccc(OC(=O)c2ccccc2Cl)cc1)c1cc(O)cc(O)c1,4.4%
20,COc1ccc(CNC(=O)CCc2c(C)nc3cc(-c4ccccc4OC)nn3c2C)cc1,12.4%
21,CCC(Sc1nc(N)cc(=O)[nH]1)C(=O)NC(C(=O)OC)c1ccccc1 (centres undefined),3.4%
22,COc1ccc(C(=O)N[C@H](C(=O)NCC2CCCCC2)C(C)C)cc1,6.5%

# From PubChem BioAssay AID2013 (Sanford-Burnham Center for Chemical Genomics, 2009)
